Source: PubChem BioAssay (Tox21)
Results filed as inconclusive are left out. Active and inactive are the calls of the source. Unless noted, calls come from the whole dose curve; as a rule, active = well fitted curve in the direction sought with a large enough effect in the repeat runs; inconclusive = weak or mixed curves; inactive = no such curve, though single readings can be large; an effect the other way counts as inactive or inconclusive.

Legend:
[1] = A CellTox Green Cytotoxicity Assay to monitor cytotoxicity in HEK293 cells - 32 hour (AID 1224881); note: nearly all actives have a fitted effect of over 40% in size
Method in brief: (§1)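 Fluorescence from a DNA-binding dye excluded by viable cells was measured repeatedly in the same HEK293 wells (600 cells/well) during continuous compound exposure at 37 C. Each assay gives one read point: 0, 8, 16, 24, 32 or 40 h.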

[2] = A CellTox Green Cytotoxicity Assay to monitor cytotoxicity in HepG2 cells - 32 hour (AID 1224883); note: nearly all actives have a fitted effect of over 50% in size
Method in brief: (§2)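 Real-time cytotoxicity: fluorescence of a cell-impermeant cyanine dye binding DNA of dead HepG2 cells, measured repeatedly (0–40 h) during compound exposure at 37 C. Cells seeded 600/well with reagent, dosed after 5 h.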

[3] = A CellTox Green Cytotoxicity Assay to monitor cytotoxicity in HEK293 cells - 8 hour (AID 1224884); note: nearly all actives have a fitted effect of over 35% in size
Method in brief: as §1

[4] = qHTS RealTime-Glo MT Cell Viability Assay in HepG2 cells - 16 hour (AID 1224885); note: nearly all actives have a fitted effect of over 50% in size
Method in brief: (§3)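 Viability was tracked continuously by NanoLuc luminescence from prosubstrate reduced by living HepG2 cells, at successive time points over 40 h of compound exposure. Cells with reagent were preincubated 5 h at 37 °C before compound addition.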

[5] = qHTS RealTime-Glo MT Cell Viability Assay in HEK293 cells - 24 hour (AID 1224886); note: top concentration of the series differs between compounds; nearly all actives have a fitted effect of over 50% in size
Method in brief: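 Viability tracked continuously by luminescence as live cells reduce a prosubstrate for NanoLuc; HEK293 cells preincubated 5 h, compound-treated at 37 C, and read at 0, 8, 16, 24, 32 and 40 h.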

[6] = qHTS RealTime-Glo MT Cell Viability Assay in HEK293 cells - 8 hour (AID 1224887); note: top concentration of the series differs between compounds; nearly all actives have a fitted effect of over 50% in size
Method in brief: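 Luminescence, which tracks viable cell number through reduction of the prosubstrate to a NanoLuc substrate, was read over continuous 37 C culture. Cells (600/well) were premixed with reagent and rested 5 h before 23 nL of compound in DMSO was pinned.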

[7] = A CellTox Green Cytotoxicity Assay to monitor cytotoxicity in HEK293 cells - 16 hour (AID 1224888); note: nearly all actives have a fitted effect of over 35% in size
Method in brief: as §1

[8] = qHTS RealTime-Glo MT Cell Viability Assay in HepG2 cells - 0 hour (AID 1224889); note: nearly all actives have a fitted effect of over 50% in size
Method in brief: as §3

[9] = A CellTox Green Cytotoxicity Assay to monitor cytotoxicity in HepG2 cells - 8 hour (AID 1224890); note: nearly all actives have a fitted effect of over 45% in size
Method in brief: as §2

[10] = qHTS assay to identify small molecule antagonists of the estrogen receptor alpha (ER-alpha) signaling pathway using the BG1 cell line in the presence of 0.1 nM 17-beta-estradiol - cell viability counter screen (AID 1259241); note: nearly all actives have a fitted effect of over 40% in size
Method in brief: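 Cytotoxicity counter-screen: live-cell protease activity measured by fluorescence (30 min reagent step) in the same wells. Cells were VM7Luc4E2 with endogenous ER-alpha and ERE-driven luciferase, treated 22 hr at 37C alongside 0.1 nM 17beta-estradiol final.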

[11] = qHTS assay to identify small molecule antagonists of the androgen receptor (AR) signaling pathway using the MDA cell line in the presence of 0.5 nM R1881 - cell viability counter screen (AID 1259242); note: nearly all actives have a fitted effect of over 45% in size
Method in brief: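 Live-cell protease activity was measured by CellTiter-Fluor fluorescence after 30 min. Before that, MDA-kb2 MMTV-luciferase cells had 16 hr at 37C without CO2, exposed to test compounds and 0.5 nM R1881 final.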

[12] = target: Estrogen receptor (Homo sapiens) (UniProt P03372); experiment: qHTS assay to identify small molecule antagonists of the estrogen receptor alpha (ER-alpha) signaling pathway using the BG1 cell line in the presence of 0.1 nM 17-beta-estradiol (AID 1259244); note: nearly all actives have a fitted effect of over 50% in size
Estrogen receptor (Homo sapiens), sequence (P03372 whole entry, looked up): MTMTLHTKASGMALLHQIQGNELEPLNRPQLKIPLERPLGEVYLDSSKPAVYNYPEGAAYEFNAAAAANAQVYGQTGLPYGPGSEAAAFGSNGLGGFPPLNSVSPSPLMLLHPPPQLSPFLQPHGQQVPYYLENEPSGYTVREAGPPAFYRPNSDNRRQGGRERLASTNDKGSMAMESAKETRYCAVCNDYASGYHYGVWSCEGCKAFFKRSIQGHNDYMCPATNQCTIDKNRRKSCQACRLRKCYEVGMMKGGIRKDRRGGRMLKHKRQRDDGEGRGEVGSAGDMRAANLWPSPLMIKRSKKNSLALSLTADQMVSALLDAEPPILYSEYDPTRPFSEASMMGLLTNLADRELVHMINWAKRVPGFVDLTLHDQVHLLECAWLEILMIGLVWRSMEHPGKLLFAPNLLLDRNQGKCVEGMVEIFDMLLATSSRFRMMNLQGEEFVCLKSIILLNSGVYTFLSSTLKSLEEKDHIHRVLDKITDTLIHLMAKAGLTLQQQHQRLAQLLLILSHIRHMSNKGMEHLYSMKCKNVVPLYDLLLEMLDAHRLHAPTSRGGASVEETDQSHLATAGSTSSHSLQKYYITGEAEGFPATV
Method in brief: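 Luciferase luminescence (ONE-Glo, 30 min at room temperature) was read after 22 hr at 37C exposure to compounds plus 17beta-estradiol at 0.1 nM final. Cells were VM7Luc4E2 with endogenous ER-alpha and an ERE-driven luciferase, pre-cultured 5 days in hormone-depleted medium.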

[13] = qHTS assay to identify small molecule HDAC inhibitors (AID 1259364); note: top concentration of the series differs between compounds; nearly all actives have a fitted effect of over 45% in size
Method in brief: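 Luminescence read after 30 min room-temperature HDAC-Glo incubation measures cellular class I/II HDAC activity. Compounds were applied for 2 hr at 37 C to HCT-116 wild-type cells seeded the day before.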

[14] = qHTS assay to identify small molecule HDAC inhibitors - cell viability counter screen (AID 1259365)
Method in brief: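 CellTiter-Glo luminescence (30 min, room temperature) reported viability after a 2 h compound exposure at 37 C. Cells: wild-type HCT-116, 1,500 per well, seeded the night before.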

[15] = qHTS assay to identify small molecule agonists of the sonic hedgehog signaling (Shh) pathway - cell viability counter screen (AID 1259366); note: nearly all actives have a fitted effect of over 50% in size
Method in brief: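 Cytotoxicity counter screen: CellTiter-Fluor reagent added after 23 h compound exposure, then 1 h at 37C and fluorescence read. Cells were 3T3 Gli1-Luc, seeded 2,000 per well and dosed 4 h post-plating.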

[16] = qHTS assay to identify small molecule antagonists of the sonic hedgehog signaling (Shh) pathway - cell viability counter screen (AID 1259367); note: nearly all actives have a fitted effect of over 55% in size
Method in brief: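 Viability was read by CellTiter-Fluor fluorescence in the same wells, reagent added 23 hr into compound treatment and incubated 1 hr at 37C. The 3T3 Gli1-Luc reporter cells (2,000/well) received conditioned medium after compound and ran 24 hr.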

[17] = qHTS assay to identify small molecule agonists of the sonic hedgehog signaling (Shh) pathway (AID 1259368; calls by dose curve;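 note: NIH/3T3-derived 3T3Gli1-Luc cells carrying a stable Gli1-driven firefly luciferase reporter; series mostly up to about 92 µM; nearly all actives have a fitted effect of over 15% in size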)
Method in brief: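 Luminescence was read after 30 min at room temperature with luciferase reagent. Before that, 3T3Gli1-Luc cells (NIH/3T3 clone, stable Gli1-Luc reporter; 2,000/well) were exposed to compounds for 24 hr at 37C, 5% CO2, compounds being added 4 hr post-plating.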

[18] = A CellTox Green Cytotoxicity Assay to monitor cytotoxicity in HepG2 cells - 0 hour (AID 1224882); note: nearly all actives have a fitted effect of over 35% in size
Method in brief: as §2

[19] = target: Androgen receptor (Homo sapiens) (UniProt P10275); experiment: qHTS assay to identify small molecule antagonists of the androgen receptor (AR) signaling pathway using the MDA cell line in the presence of 0.5 nM R1881 (AID 1259243); note: nearly all actives have a fitted effect of over 50% in size
Androgen receptor (Homo sapiens), sequence (P10275 whole entry, looked up): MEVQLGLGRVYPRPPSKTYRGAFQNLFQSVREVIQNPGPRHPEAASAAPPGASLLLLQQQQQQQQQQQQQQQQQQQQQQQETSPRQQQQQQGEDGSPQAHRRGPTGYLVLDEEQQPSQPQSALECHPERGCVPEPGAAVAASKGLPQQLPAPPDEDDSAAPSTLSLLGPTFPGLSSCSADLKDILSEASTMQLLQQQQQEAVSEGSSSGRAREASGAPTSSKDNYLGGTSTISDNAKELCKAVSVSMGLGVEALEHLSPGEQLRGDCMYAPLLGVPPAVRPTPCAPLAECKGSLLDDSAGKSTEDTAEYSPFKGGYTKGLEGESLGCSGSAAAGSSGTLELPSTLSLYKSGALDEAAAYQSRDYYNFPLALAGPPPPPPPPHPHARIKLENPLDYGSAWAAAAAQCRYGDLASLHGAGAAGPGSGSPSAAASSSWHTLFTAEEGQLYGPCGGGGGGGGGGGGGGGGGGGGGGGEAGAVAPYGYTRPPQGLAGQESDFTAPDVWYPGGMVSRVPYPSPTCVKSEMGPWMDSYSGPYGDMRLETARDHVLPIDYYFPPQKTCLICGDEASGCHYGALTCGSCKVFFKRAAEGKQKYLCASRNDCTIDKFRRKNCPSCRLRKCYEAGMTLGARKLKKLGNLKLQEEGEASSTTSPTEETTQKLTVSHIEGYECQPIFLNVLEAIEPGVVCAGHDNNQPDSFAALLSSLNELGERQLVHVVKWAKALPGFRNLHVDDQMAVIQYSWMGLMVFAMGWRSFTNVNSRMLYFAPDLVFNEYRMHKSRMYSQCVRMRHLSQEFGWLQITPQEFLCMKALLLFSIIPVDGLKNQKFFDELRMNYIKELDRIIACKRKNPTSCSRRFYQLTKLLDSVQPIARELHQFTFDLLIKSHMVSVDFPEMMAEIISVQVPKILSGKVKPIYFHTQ
Method in brief: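 Luminescent reporter readout (ONE-Glo, 30 min, room temperature) after 16 hr co-treatment of MDA-kb2 cells with test compounds and 0.5 nM R1881 final, at 37C without CO2. The MMTV-driven luciferase responds to both AR and GR.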

[20] = qHTS assay to identify small molecule phospholipidosis (PLD) inducers (AID 1259344; active = well fitted curve in the direction sought with a large enough effect; an effect the other way counts as inactive or inconclusive)
Method in brief: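 Phospholipid accumulation was scored by imaging: fixed, Hoechst-counterstained HepG2 cells stained with LipidTOX Red after 24 h compound exposure at 37 C. Read-outs were pit count and pit intensity per well or per cell, with amiodarone and DMSO controls.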
% is set by controls: 0 for no effect and ±100 for the full control effect.

C1CN(CCOCCN2CCOCC2)CCO1
inactive: Potency [1] | Potency [2] | Potency [3] | Potency [4] | Potency [5] | Potency [6] | Potency [7] | Potency [8] | Potency [9] | outcome [10] | Potency [11] | outcome [12] | Potency [13] | outcome [14] | Potency [15] | Potency [16] | outcome [17]

NS(=O)(=O)c1cc(C(=O)NN2C[C@H]3[C@H]4CCC(C4)[C@H]3C2)ccc1Cl
inactive: Potency [1] | Potency [18] | Potency [2] | Potency [3] | Potency [5] | Potency [6] | Potency [7] | Potency [8] | Potency [9] | outcome [10] | Potency [11] | Potency [19] | outcome [12] | Potency [13] | outcome [14] | Potency [16] | outcome [17]

CCCCC/C=C\CCC=O
inactive: Potency [1] | Potency [18] | Potency [2] | Potency [3] | Potency [6] | Potency [7] | outcome [10] | Potency [11] | outcome [12] | outcome [14] | Potency [15] | outcome [17]

CC/C=C\CCOC(C)=O
inactive: Potency [1] | Potency [18] | Potency [2] | Potency [3] | Potency [5] | Potency [6] | Potency [8] | Potency [9] | outcome [10] | Potency [11] | outcome [12] | Potency [13] | outcome [14] | Potency [15] | Potency [16] | outcome [17]

C=C(C)CS(=O)(=O)O
inactive: Potency [1] | Potency [18] | Potency [2] | Potency [3] | Potency [5] | Potency [6] | Potency [7] | Potency [8] | Potency [9] | outcome [10] | Potency [11] | Potency [19] | outcome [12] | Potency [13] | outcome [14] | Potency [15] | outcome [17]

O=C(O)CNC(=O)c1ccc([N+](=O)[O-])cc1
inactive: Potency [1] | Potency [18] | Potency [2] | Potency [3] | Potency [5] | Potency [6] | Potency [7] | Potency [8] | Potency [9] | outcome [10] | Potency [11] | Potency [13] | outcome [14] | Potency [15] | outcome [17]

N=C(N)c1ccc(OCCCOc2ccc(C(=N)N)cc2)cc1
inactive: Potency [1] | Potency [18] | Potency [2] | Potency [3] | Potency [5] | Potency [6] | Potency [7] | Potency [8] | Potency [9] | outcome [10] | Potency [11] | outcome [12] | PLD induction [20] -2.77% [at 0.306 µM] | Potency [13] | outcome [14] | Potency [15] | Potency [16] | outcome [17]

CCO/C([O-])=N/c1c[n+](N2CCOCC2)no1
inactive: Potency [1] | Potency [18] | Potency [2] | Potency [3] | Potency [5] | Potency [6] | Potency [7] | Potency [8] | outcome [10] | Potency [11] | outcome [12] | Potency [20] | Potency [13] | outcome [14] | Potency [15] | Potency [16] | outcome [17]

CCCCOCCOCCOCCCC
inactive: Potency [1] | Potency [18] | Potency [2] | Potency [3] | Potency [5] | Potency [6] | Potency [7] | Potency [8] | Potency [9] | outcome [10] | Potency [11] | Potency [13] | outcome [14] | Potency [15] | Potency [16] | outcome [17]

OCCCC1CCCCC1
inactive: Potency [1] | Potency [2] | Potency [3] | Potency [4] | Potency [5] | Potency [6] | Potency [7] | Potency [8] | Potency [9] | outcome [10] | Potency [11] | outcome [12] | outcome [14] | Potency [15] | Potency [16]

CC(=O)N(CC(O)CO)c1c(I)c(C(=O)NCCO)c(I)c(C(=O)NCC(O)CO)c1I (centres undefined)
inactive: Potency [1] | Potency [2] | Potency [3] | Potency [4] | Potency [5] | Potency [6] | Potency [7] | Potency [8] | Potency [9] | outcome [10] | Potency [11] | Potency [20] | Potency [13] | outcome [14] | Potency [16] | outcome [17]

COC(=O)c1ccc(C)cc1C1=NC(C)(C(C)C)C(=O)N1 (centres undefined)
inactive: Potency [1] | Potency [18] | Potency [2] | Potency [3] | Potency [5] | Potency [6] | Potency [7] | Potency [8] | Potency [9] | outcome [10] | Potency [11] | Potency [13] | outcome [14] | Potency [15] | Potency [16] | outcome [17]

CCN(CC)CCOCCOC(=O)C1(c2ccccc2)CCCC1
inactive: Potency [1] | Potency [18] | Potency [2] | Potency [3] | Potency [6] | Potency [7] | Potency [8] | Potency [9] | outcome [10] | Potency [11] | outcome [12] | Potency [20] | Potency [13] | outcome [14] | outcome [17]

Brc1c(NC2=NCCN2)ccc2nccnc12
inactive: Potency [1] | Potency [18] | Potency [2] | Potency [3] | Potency [5] | Potency [6] | Potency [7] | Potency [8] | Potency [9] | outcome [10] | Potency [11] | Potency [20] | outcome [14] | Potency [15] | Potency [16] | outcome [17]

CC(C)OC(=O)c1ccccc1
inactive: Potency [1] | Potency [18] | Potency [2] | Potency [3] | Potency [5] | Potency [6] | Potency [7] | Potency [8] | Potency [9] | outcome [10] | Potency [11] | outcome [12] | Potency [13] | outcome [14] | Potency [16] | outcome [17]

COCCCOCCCOC
inactive: Potency [1] | Potency [18] | Potency [3] | Potency [6] | Potency [7] | Potency [8] | Potency [9] | outcome [10] | Potency [11] | outcome [12] | Potency [13] | outcome [14] | Potency [15] | Potency [16] | outcome [17]
